ELG1 repair inh: inhibitors of ELG1-dependent DNA repair in HEK293T cells; Potency, µM (series often up to 46.1 µM), without a hit: top-dose activity change, negative = inhibition, most hits filed as inhibitors; hit rate 2.3% among 330,000; HEK293T ELG1-luciferase reporter, luminescence, 16 h; DNA damage induced by 5-fluorouridine; note: potency is the fitted concentration of half-maximal effect; nearly all actives have a fitted effect of over 55% in size
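HEK293T cells expressing luciferase-tagged ELG1 (2,000/well) received 5-Fluorouridine plus compound or DMSO for 16 hr at 37 °C. Luciferase was read by ONE-Glo luminescence after 30 min at room temperature.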
TSHR antag: blocks TSH signaling through the human TSH receptor | P16473 | TSHR-expressing cells, TSH-stimulated cAMP HTRF, 2 h; active compounds read low | activity change, negative = inhibition, % at 11.5 µM | hit rate 0.2% among 330,000 | AID 504810;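 active = activity change below a set negative limit, meaning inhibition stronger than a set level, cut at about -70% in these data; inconclusive = activity change between two set negative limits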
Target sequence (P16473 whole entry, looked up): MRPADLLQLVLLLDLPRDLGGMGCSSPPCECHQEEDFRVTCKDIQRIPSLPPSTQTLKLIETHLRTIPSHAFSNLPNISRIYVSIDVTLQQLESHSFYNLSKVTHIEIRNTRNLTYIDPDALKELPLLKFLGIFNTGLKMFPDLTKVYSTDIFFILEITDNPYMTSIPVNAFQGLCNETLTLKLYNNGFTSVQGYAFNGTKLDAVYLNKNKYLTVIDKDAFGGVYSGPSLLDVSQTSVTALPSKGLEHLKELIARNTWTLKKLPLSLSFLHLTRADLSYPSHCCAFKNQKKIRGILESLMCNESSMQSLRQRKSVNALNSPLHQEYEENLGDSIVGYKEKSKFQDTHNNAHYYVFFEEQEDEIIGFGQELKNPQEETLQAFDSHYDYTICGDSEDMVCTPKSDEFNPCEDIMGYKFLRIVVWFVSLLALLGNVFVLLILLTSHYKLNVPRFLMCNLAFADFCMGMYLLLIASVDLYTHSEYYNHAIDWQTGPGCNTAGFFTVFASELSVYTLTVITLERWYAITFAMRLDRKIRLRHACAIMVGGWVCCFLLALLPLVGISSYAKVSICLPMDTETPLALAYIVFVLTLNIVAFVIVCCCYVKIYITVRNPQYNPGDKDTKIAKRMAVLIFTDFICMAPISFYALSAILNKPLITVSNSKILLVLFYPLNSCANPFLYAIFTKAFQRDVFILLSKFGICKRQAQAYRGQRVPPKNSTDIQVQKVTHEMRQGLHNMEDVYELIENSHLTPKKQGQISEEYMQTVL
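TSHR-expressing cells, 200/well, pre-treated with compound, then stimulated with EC80 TSH (4nM final) for 2 hours at 37 deg C. cAMP measured by competitive HTRF: anti-cAMP cryptate antibody in lysis buffer plus cAMP-d2, read after 30 minutes at room temperature.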
RORg inh: ROR gamma (mouse) transcription inhibition; Potency, µM (series often up to 53.6 µM), for the others: top-dose activity change, negative = inhibition, usual class: inhibitors; Drosophila S2 Gal4-RORgamma UAS-luciferase reporter, 20 h; hit rate 5.4% among 310,000; AID 2551; note: potency is the fitted concentration of half-maximal effect; nearly all actives have a fitted effect of over 60% in size
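A Gal4/UAS one-hybrid system in insect cells: metallothionein-promoter Gal4–ROR gamma fusion plus Photinus luciferase reporter. Copper sulfate 700 uM final, 20 hr ambient incubation, luminescent detection after 10 min with reagent.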
Coupling enz: counter-screen for Giardia aldolase inhibitors: coupling enzyme system; AID 2472; hit rate 0.67% among 290,000; coupling enzyme system counterscreen, AmpLite Red fluorescence; activity change, negative = inhibition, % at 58.2 µM, hits read low; in the data active = activity change below about -30%
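Coupling enzymes only (glyceraldehyde-3-phosphate) + compound, at 57.5 uM final, 10 min RT; add substrate/coupling/AmpLite Red mix, 20 min RT; fluorescence ex 525/em 598 nm. Actives flag coupling-system interference.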
Gal4-VP16 FLuc: inhibits Gal4-VP16 luciferase reporter, ROR gamma counter-screen | Drosophila S2 Gal4-VP16 UAS-luciferase, luminescence, 20 h | Potency, µM (series often up to 53.6 µM), for the others: at the highest dose activity, negative = inhibition, most hits filed as inhibitors | hit rate 3.5% among 310,000 | AID 2546;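 note: Gal4-VP16 expression switched on by copper sulfate through the metallothionein promoter; potency is the fitted concentration of half-maximal effect; nearly all actives have a fitted effect of over 50% in size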
* hit, by the source's call; ? = inconclusive; . = no result shown; [ ] = remark or other dose. Only some compounds are listed: those with a hit (about 8% of all), similar ones and a draw of the others. Unless noted, calls come from the whole dose curve; as a rule, active = well fitted curve in the direction sought with a large enough effect; inconclusive = small, poorly fitted or top-dose-only effect, or another doubt; inactive = no such curve, though single readings can be large; an effect the other way counts as inactive or inconclusive. % is set by controls: 0 for no effect and ±100 for the full control effect.

SMILES | ELG1 repair inh | TSHR antag | RORg inh | Coupling enz | Gal4-VP16 FLuc
NC(=S)N=Nc1c(O)n(CCCl)c2ccccc12 | -2% | 0 | 1µM* | 8 | 3.2µM*
O=C(c1ccccc1)C(CCC(CN1CCOCC1)C(=O)c1ccccc1)CN1CCOCC1 (stereo unspecified) | ? | -32 | ? | -1 | 7.9µM*
O=C(O)CCCC(=O)Nc1nc(-c2ccccc2)cs1 | 7% | -5 | -11% | 11 | ?
Cc1nc2c(O)cccc2cc1CO | 1% | 12 | 10µM* | -37* | ?
COc1cccc(/C=N/NC(=O)c2c(C)nc3ccc(Br)cn23)c1O | 2.1µM* | -4 | 2.5µM* | -1 | 2.5µM*
CCN1C(C)=C(C(=O)OC)C(c2ccccc2)N2C(=O)[C@@]3(C(=O)OC)O[C@@]12C1C(=O)N(c2ccccc2)C(=O)C13 (stereo partly specified) | . | . | -1%[10 µM] | -1 | -1%[10 µM]
CCOC(=O)c1c(C)[nH]c(C(=O)NNC(=O)c2ccccc2)c1C | ? | -1 | ? | 2 | ?
CC(C)(C)C(=O)CN1C2=NCCCN2c2ccccc21 | -17% | 25 | -27%[1.91 µM] | 0 | 1%
O=C(N/N=C/c1cn(-c2ccccc2)nc1-c1cc2ccccc2o1)c1ccncc1 | ? | -7 | 2.8µM* | -4 | 4.5µM*
COc1ccc(O[C@H]2C=C[C@@H](c3ccccc3)O[C@H]2COC(=O)NCc2cccc3ccccc23)cc1 | . | . | 27%[10 µM] | 1 | 1%[10 µM]
Cc1ccccc1N=Cc1c(O)n(-c2nccs2)c(=O)c2ccccc12 | 21µM* | -6 | 35% | 1 | 2%
COc1cc(/C=C\C(=O)N2CCC=CC2=O)cc(OC)c1OC | . | . | 5µM* | -1 | 5µM*
C=CCNc1nc2c(c(=O)n(C)c(=O)n2C)n1Cc1ccc(F)cc1 | ? | -11 | ? | 2 | 7.1µM*
CC(C)Nc1nnc(SCC(=O)N2CCN(C(=O)c3ccco3)CC2)s1 | 18% | 31 | . | . | .
CC(=O)c1sc(NC(=O)C2CCCN2S(=O)(=O)c2ccccc2F)nc1C (stereo unspecified) | 20% | -21 | . | . | .
CC(C)NC(=O)N1CCC2(CC1)CCN(C(=O)c1cnccn1)CC2 | . | . | 1% | 2 | 4%
Cc1cc(OCC(=O)OCC(=O)c2ccc[nH]2)ccc1Cl | 26% | 17 | . | . | .
C/C(=N\NC(=O)CNc1cccc2ccccc12)c1ccccc1 | -1% | -4 | -43% | -1 | -18%
CCCn1c(=O)c(C(=O)NCCc2ccc(Cl)cc2)c(O)c2ccccc21 | -1% | 2 | 14µM* | -2 | ?
CC(C)OC(=O)/C(=C/c1ccc2c(c1)c1ccccc1n2C)NC(=O)c1ccccc1 | 21µM* | 3 | ? | 0 | 4%
O=C(Cc1coc2cc(O)ccc12)NNC(=O)c1cccs1 | 22% | 33 | . | . | .
Cc1ccc(S(=O)(=O)N(C)C)cc1NC(=O)CSc1nnc(C2CC2)n1C1CC1 | 4% | 5 | . | . | .
COc1ccc2[nH]c(=O)c(CN(CC3CCCO3)C(=O)Nc3ccc(F)cc3)cc2c1 (stereo unspecified) | 7.3µM* | -27 | -9% | 6 | ?
CCN1CCN(C(=O)CCn2c(=O)c3cccn3c3cccnc32)CC1 | 14% | 8 | -7% | . | 1%
Cc1ccccc1NCC(=O)c1ccc(Br)cc1 | -5% | 7 | 16% | 5 | -15%
SMILES | ELG1 repair inh | TSHR antag | RORg inh | Coupling enz | Gal4-VP16 FLuc
Cc1ccc(Sc2ncccc2C(=O)NCC(c2ccc(F)cc2)N2CCOCC2)cc1C (stereo unspecified) | -12% | 1 | . | . | .
O=C(Nc1ccccc1)O/N=C/c1ccc(F)cc1 | ? | -2 | 10µM* | 0 | ?
C/C(=N\Nc1nc2ccccc2s1)c1ccc(Br)s1 | -16% | -5 | 7.1µM* | -1 | ?
S=c1[nH]nc(C2CCCCC2)n1Cc1ccccc1 | -4% | 2 | 2.5µM* | 2 | 7.1µM*
O=C(/C=C/c1ccc(F)cc1)NC(=S)N1CCOCC1 | 9% | 7 | 8% | -5 | 3%
CCN=c1scc(-c2cccs2)n1/N=C/c1cc(OC)ccc1O | ? | ? | -13%[10 µM] | -4 | -12%
CCc1c(C(=O)NCCc2ccc(N3CCCCC3)cc2)[nH]c2ccc(Cl)cc12 | . | -20 | . | . | .
CCOc1ccc(NC(=O)c2cn(-c3ccc(OCC)cc3)c(=O)c3cc(OC)c(OC)cc23)cc1 | ? | -1 | 24% | 0 | -6%
COc1ccc(S(=O)(=O)N2CCCCCC2)cc1C(=O)N1CCN(c2ccccc2O)CC1 | 13µM* | -6 | . | . | .
COc1cccc(/C=C/C2=CC(C)(C)NC(=S)N2)c1 | -13% | -3 | 1.3µM* | 4 | 5µM*
Cc1cccc(N(C(=O)C(F)(F)F)C(C(=O)NC2CCCCC2)c2cccs2)c1 (stereo unspecified) | 2% | -30 | -18% | 3 | ?
COc1ccc(OC)c(NC(=S)NCCSc2ccc(C)cc2)c1 | 3% | -7 | 14µM* | 1 | ?
C/C=C(/C)C#N | . | . | -10% | . | 9%
Cn1nc([N+](=O)[O-])nc1Sc1cccc2cccnc12 | ? | 6 | 11µM* | 0 | 18µM*
COc1ccc2c(-c3ccccc3)cc(=S)[nH]c2c1 | 1% | 6 | 1µM* | 4 | ?
O=c1c2cc3c(cc2[nH]c(=S)n1C1CCN(Cc2ccccc2)CC1)OCO3 | -2% | 11 | 5µM* | 1 | 3.5µM*
CC(C)c1cc(C(=O)NNC(=S)NC2CCCCC2)cs1 | ? | -6 | ? | . | ?
COc1ccccc1-n1c(CCn2nc(C)c(Br)c2C)n[nH]c1=S | -1% | 12 | 10µM* | 0 | ?
O=C(c1c(F)cccc1F)N1CCN(CCOc2ccccc2)CC1 | 21µM* | -2 | 2% | 1 | 5%
CCc1nc(N2CCCC(C)C2)c2oc3ccccc3c2n1 (stereo unspecified) | ? | 19 | -88% | 4 | 4µM*
O=C(COC(=O)c1ccc[nH]c1=O)NC1CC1 | 21% | . | . | . | .
CN(C)S(=O)(=O)c1ccc(C(=O)Nc2ccnn2C2CCCCC2)cc1 | 26µM* | -15 | 20% | 1 | 1%
CC(C)N1C(=O)CC(Nc2cccc3cccc(N)c23)C1=O (stereo unspecified) | ? | -9 | 0% | -30 | 4%
O=C(Nc1cccc(S(=O)(=O)NC2=NCCC2)c1)c1ccccc1OC(F)F | 0% | -7 | . | . | .
CCOC(=O)c1c(N)n(-c2ccc(N)cc2)c2nc3ccccc3nc12 | 9.2µM* | 1 | 1% | 1 | -13%

Bioassay records from PubChem.
